In PubChem BioAssay (Tox21):
Values joined by “and” are separate entries in the source; they are usually repeats but may differ in a detail not shown here. Equal values may be shown once. Results filed as inconclusive are left out. The source holds several records for some structures; these can differ, active in one and inactive in another. Active and inactive are the calls of the source. Calls follow the shape of the dose curve; as a rule, active = well fitted curve in the direction sought with a large enough effect in the repeat runs; inconclusive = weak or mixed curves; inactive = no such curve, though single readings can be large; an effect the other way counts as inactive or inconclusive.

Assays:
[1] = A CellTox Green Cytotoxicity Assay to monitor cytotoxicity in HEK293 cells - 40 hour (AID 1224871); also: nearly all actives have a fitted effect of over 45% in size
Outline: (§1)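 Homogeneous no-lysis format: HEK293 cell suspension mixed with CellTox Green reagent, seeded, incubated 5 h at 37 C/5% CO2, then dosed by pintool with compound in DMSO.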

[2] = qHTS RealTime-Glo MT Cell Viability Assay in HEK293 cells - 16 hour (AID 1224872); also: nearly all actives have a fitted effect of over 50% in size
Outline: (§2)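 Luminescence generated by NanoLuc from substrate produced by living HEK293 cells served as the viability signal. Each value reflects the reading at its stated time point during continuous 40 h compound exposure at 37 C.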

[3] = qHTS RealTime-Glo MT Cell Viability Assay in HepG2 cells - 8 hour (AID 1224873); also: nearly all actives have a fitted effect of over 55% in size
Outline: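 Real-time viability: cells seeded at 600 per well together with NanoLuc and cell-permeant prosubstrate, compounds added after 5 h incubation. Luminescence tracked at 0, 8, 16, 24, 32 and 40 h of exposure.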

[4] = qHTS RealTime-Glo MT Cell Viability Assay in HEK293 cells - 40 hour (AID 1224874); settings: RealTime-Glo luminescence; max response: stronger effect = lower value; also: nearly all actives have a fitted effect of over 50% in size
Outline: (§3)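 Measured as luminescence from the same continuously cultured HEK293 wells at successive time points (0, 8, 16, 24, 32, 40 h) after compound addition. Reagent present from seeding; dosing at 5 h; incubation 37 C.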

[5] = A CellTox Green Cytotoxicity Assay to monitor cytotoxicity in HEK293 cells - 24 hour (AID 1224875); also: nearly all actives have a fitted effect of over 45% in size
Outline: as §1

[6] = A CellTox Green Cytotoxicity Assay to monitor cytotoxicity in HepG2 cells - 16 hour (AID 1224876); also: nearly all actives have a fitted effect of over 45% in size
Outline: (§4)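 Fluorescent DNA-binding dye, 600 HepG2 cells/well, 5 h preincubation then compound in DMSO; same plates read at 0–40 h, 37 C.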

[7] = A CellTox Green Cytotoxicity Assay to monitor cytotoxicity in HepG2 cells - 24 hour (AID 1224878); also: nearly all actives have a fitted effect of over 45% in size
Outline: as §4

[8] = A CellTox Green Cytotoxicity Assay to monitor cytotoxicity in HepG2 cells - 40 hour (AID 1224879); also: nearly all actives have a fitted effect of over 40% in size
Outline: as §4

[9] = qHTS RealTime-Glo MT Cell Viability Assay in HEK293 cells - 0 hour (AID 1224880); also: nearly all actives have a fitted effect of over 45% in size
Outline: as §3

[10] = A CellTox Green Cytotoxicity Assay to monitor cytotoxicity in HepG2 cells - 0 hour (AID 1224882); also: nearly all actives have a fitted effect of over 35% in size
Outline: as §4

[11] = A CellTox Green Cytotoxicity Assay to monitor cytotoxicity in HepG2 cells - 32 hour (AID 1224883); also: nearly all actives have a fitted effect of over 50% in size
Outline: as §4

[12] = A CellTox Green Cytotoxicity Assay to monitor cytotoxicity in HEK293 cells - 8 hour (AID 1224884); also: nearly all actives have a fitted effect of over 35% in size
Outline: as §1

[13] = qHTS RealTime-Glo MT Cell Viability Assay in HEK293 cells - 24 hour (AID 1224886); also: nearly all actives have a fitted effect of over 50% in size
Outline: as §2

[14] = qHTS RealTime-Glo MT Cell Viability Assay in HEK293 cells - 8 hour (AID 1224887); also: nearly all actives have a fitted effect of over 50% in size
Outline: as §3

[15] = A CellTox Green Cytotoxicity Assay to monitor cytotoxicity in HEK293 cells - 16 hour (AID 1224888); also: nearly all actives have a fitted effect of over 35% in size
Outline: as §1

[16] = A CellTox Green Cytotoxicity Assay to monitor cytotoxicity in HepG2 cells - 8 hour (AID 1224890); also: nearly all actives have a fitted effect of over 45% in size
Outline: as §4

[17] = qHTS RealTime-Glo MT Cell Viability Assay in HepG2 cells - 16 hour (AID 1224885); also: nearly all actives have a fitted effect of over 50% in size
Outline: (§5)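 Tox21 10K library screened in qHTS format on HepG2 cells carrying RealTime-Glo reagents. Compounds were added after a 5 h preincubation, and the luminescent signal from continuous culture was measured repeatedly during 40 h treatment.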

[18] = qHTS RealTime-Glo MT Cell Viability Assay in HepG2 cells - 0 hour (AID 1224889); also: nearly all actives have a fitted effect of over 50% in size
Outline: as §5

[19] = A CellTox Green Cytotoxicity Assay to monitor cytotoxicity in HEK293 cells - 32 hour (AID 1224881); also: nearly all actives have a fitted effect of over 40% in size
Outline: as §1

[20] = qHTS RealTime-Glo MT Cell Viability Assay in HepG2 cells - 32 hour (AID 1224877); also: nearly all actives have a fitted effect of over 55% in size
Outline: as §5
% is scaled to controls: 0 for no effect and ±100 for the full control effect; potency is read from the fitted curve at half-maximal effect.

NCCCCCC(=O)O
inactive: Potency [1] | Potency [2] | Potency [3] | max response [4] -0.0726% | Potency [5] | Potency [6] | Potency [7] | Potency [8] | Potency [9] | Potency [10] | Potency [11] | Potency [12] | Potency [13] | Potency [14] | Potency [15] | Potency [16]

CCN(CC)C(=O)Nc1ccc(OCC(O)CNC(C)(C)C)c(C(C)=O)c1 (stereo unspecified)
inactive: Potency [1] | Potency [2] | Potency [3] | max response [4] 1.66% | Potency [5] | Potency [6] | Potency [7] | Potency [8] | Potency [9] | Potency [10] | Potency [11] | Potency [12] | Potency [17] | Potency [13] | Potency [14] | Potency [15] | Potency [18] | Potency [16]

CCCCOCCOC(=O)c1ccccc1C(=O)OCCOCCCC
inactive: Potency [1] | Potency [2] | Potency [3] | max response [4] -18.4% | Potency [5] | Potency [6] | Potency [7] | Potency [8] | Potency [9] | Potency [19] | Potency [10] | Potency [11] | Potency [12] | Potency [17] | Potency [13] | Potency [14] | Potency [15] | Potency [18] | Potency [16]

COc1cc(C(=S)N2CCOCC2)ccc1O
inactive: Potency [1] | Potency [2] | Potency [3] | max response [4] 0.473% | Potency [5] | Potency [6] | Potency [7] | Potency [8] | Potency [9] | Potency [19] | Potency [10] | Potency [11] | Potency [12] | Potency [17] | Potency [13] | Potency [14] | Potency [15] | Potency [18] | Potency [16]

Cc1cc(C(C)(C)C)c(O)c(C(C)(C)C)c1
inactive: Potency [2] | Potency [3] | max response [4] -21.9% and 0.957% and 2.01% | Potency [6] | Potency [7] | Potency [8] | Potency [9] | Potency [10] | Potency [11] | Potency [12] | Potency [17] | Potency [13] | Potency [14] | Potency [15] | Potency [18] | Potency [16]
active: Potency [1] 49.1 µM | Potency [5] 49.1 µM | Potency [19] 49.1 µM

CC(=O)C1=C(C)[C@@H]2C[C@@]3(C1)[C@H](C)CC[C@H]3C2(C)C
32.3 µM (active) and inactive: Potency [1]
inactive: Potency [2] | Potency [3] | max response [4] -1.5% and -2.44% | Potency [5] | Potency [6] | Potency [20] | Potency [9] | Potency [10] | Potency [11] | Potency [12] | Potency [13] | Potency [14] | Potency [15] | Potency [16]
36.2 µM (active) and inactive: Potency [19]

CC(C)CCCCCCc1ccc(O)cc1
active: Potency [1] 19.8 µM and 38.9 µM | Potency [2] 3.96 µM | Potency [4] 1.25 µM | Potency [5] 28 µM and 38.9 µM | Potency [6] 44.4 µM and 27.5 µM | Potency [7] 22.3 µM and 38.9 µM | Potency [8] 14 µM and 43.6 µM | Potency [19] 22.3 µM and 38.9 µM | Potency [11] 19.8 µM and 43.6 µM | Potency [12] 39.6 µM | Potency [13] 4.44 µM | Potency [14] 19.8 µM | Potency [15] 39.6 µM and 38.9 µM | Potency [16] 25 µM and 43.6 µM
inactive: Potency [9] | Potency [10] | Potency [17] | Potency [18]

CNC1(C)C2CCC(C2)C1(C)C (stereo unspecified)
inactive: Potency [1] | Potency [2] | Potency [3] | max response [4] -3.74% | Potency [5] | Potency [20] | Potency [9] | Potency [19] | Potency [12] | Potency [17] | Potency [13] | Potency [14] | Potency [15] | Potency [18]

Cc1c(O)cccc1C(=O)N[C@@H](CSc1ccccc1)[C@H](O)CN1C[C@H]2CCCC[C@H]2C[C@H]1C(=O)NC(C)(C)C
active: Potency [4] 13.4 µM | Potency [8] 42.5 µM and 10.7 µM | Potency [11] 12 µM | Potency [13] 21.3 µM
inactive: Potency [1] | Potency [3] | Potency [5] | Potency [6] | Potency [20] | Potency [7] | Potency [9] | Potency [19] | Potency [10] | Potency [12] | Potency [14] | Potency [15] | Potency [18] | Potency [16]

Cc1cc(C2(c3cc(C)c(O)cc3C)OS(=O)(=O)c3ccccc32)c(C)cc1O
inactive: Potency [1] | Potency [2] | max response [4] -21.7% and -18.4% | Potency [5] | Potency [6] | Potency [7] | Potency [8] | Potency [10] | Potency [11] | Potency [12] | Potency [13] | Potency [14] | Potency [15] | Potency [16]
active: Potency [9] 27.5 µM and 24.5 µM | Potency [18] 19.5 µM and 15.5 µM

CCN(CC)C(=S)SSC(=S)N(CC)CC
active: Potency [1] 155 nM and 5.62 µM and 84.9 nM | Potency [2] 89.1 nM and 13.4 µM | Potency [3] 44.7 µM | Potency [4] 174 nM and 656 nM and 13.4 µM | Potency [20] 0.0891 µM | Potency [8] 100 nM | Potency [11] 8.25 µM | Potency [17] 0.141 µM | Potency [13] 195 nM and 100 nM and 13.4 µM | Potency [14] 13.8 µM and 18.5 µM
50.1 µM (active) and inactive: Potency [6]
inactive: Potency [9] | Potency [10] | Potency [18]
56.2 µM (active) and inactive: Potency [16]
inactive and 56.2 µM (active): Potency [12]

O=C1OC2(c3ccc(O)cc3Oc3cc(O)ccc32)c2ccccc21
active: Potency [1] 692 nM and 1.2 µM | Potency [5] 692 nM and 1.07 µM | Potency [6] 616 nM and 301 nM | Potency [7] 616 nM and 301 nM | Potency [8] 616 nM and 301 nM | Potency [19] 692 nM and 1.2 µM | Potency [10] 1.55 µM and 301 nM | Potency [11] 616 nM and 301 nM | Potency [12] 692 nM and 848 nM | Potency [15] 616 nM and 1.2 µM | Potency [16] 692 nM and 301 nM
inactive: Potency [2] | max response [4] 12.3% and -17.2% | Potency [20] | Potency [9] | Potency [17] | Potency [13] | Potency [14] | Potency [18]

CC1COc2c(N3CCN(C)CC3)c(F)cc3c(=O)c(C(=O)O)cn1c23 (stereo unspecified)
inactive: Potency [1] | Potency [5] | Potency [6] | Potency [7] | Potency [8] | Potency [19] | Potency [10] | Potency [11] | Potency [12] | Potency [15] | Potency [16]
